VACV Venus inh: vaccinia inhibition (Venus reporter); Potency, µM (highest dose often 36.5 µM), without a hit: top-dose activity change, negative = inhibition, actives largely listed as inhibitors; 330,000 tested, 0.46% active; Vaccinia virus Venus reporter expression, fluorescence; calls by dose curve; tested in A549 cells; note: potency is the fitted concentration of half-maximal effect; nearly all actives have a fitted effect of over 30% in size
HCMV antiviral: inhibitors of human cytomegalovirus | HFF cells, HCMV-luciferase reporter, 72 h; hits give low values | activity change, negative = inhibition, % at 57.5 µM | 410,000 tested, 4.5% active | AID 1259415; in the data active = activity change below about -60%; inconclusive = no clear call, values can overlap the other calls; inactive = above about -39%
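HFF cells seeded 16 h at 37C, treated with compounds, infected with luciferase-reporter HCMV at MOI 1 PFU/cell; luciferase read at 72 h post infection, normalized to buffer-only and Salinomycin controls.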
LmPK inhibitor: inhibitors of Leishmania mexicana pyruvate kinase. Q27686. purified LmPK, Kinase-Glo ATP luminescence, 1 h. Potency, µM (top dose mostly 57.5 µM), inactives show top-dose activity change, negative = inhibition, most hits filed as inhibitors. 290,000 tested, 0.37% active. AID 1721; note: potency is the fitted concentration of half-maximal effect
Target sequence (Q27686 whole entry, looked up): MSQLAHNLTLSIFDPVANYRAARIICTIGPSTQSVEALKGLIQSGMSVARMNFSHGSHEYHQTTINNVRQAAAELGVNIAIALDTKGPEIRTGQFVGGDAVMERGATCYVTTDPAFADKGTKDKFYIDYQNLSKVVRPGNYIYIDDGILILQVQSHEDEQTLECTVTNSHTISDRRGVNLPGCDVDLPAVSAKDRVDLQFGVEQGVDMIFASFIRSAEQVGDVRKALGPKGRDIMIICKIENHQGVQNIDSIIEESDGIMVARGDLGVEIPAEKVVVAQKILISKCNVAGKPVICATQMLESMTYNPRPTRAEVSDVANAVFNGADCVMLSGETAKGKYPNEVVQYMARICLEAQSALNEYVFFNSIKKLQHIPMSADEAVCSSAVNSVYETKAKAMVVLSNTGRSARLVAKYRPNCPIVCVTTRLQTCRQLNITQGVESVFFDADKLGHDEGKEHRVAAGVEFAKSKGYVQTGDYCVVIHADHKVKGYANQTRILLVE
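qHTS format; LmPK 0.1 nM; substrates PEP 0.5 mM and ADP 0.1 mM. One-hour room-temperature incubation, then coupled luciferase luminescence; 0.5 nM enzyme wells mark activation.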
Tb PYK inh: T. brucei pyruvate kinase inhibition. TbPYK enzyme, Kinase-Glo Plus ATP luminescence, 45 min. Potency, µM (highest dose often 76.8 µM), without a hit: at the top dose activity, negative = inhibition, most hits filed as inhibitors. 410,000 tested, 0.12% active. AID 624173; note: potency is the fitted concentration of half-maximal effect; nearly all actives have a fitted effect of over 50% in size
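Quantitative HTS: titrated library compounds versus trypanosomal pyruvate kinase in TEA buffer (pH 7.2) containing KCl, MgCl2, BSA and Tween-20. Reactions were initiated with ADP, 130 uM final. Kinase-Glo Plus luminescence was read after 45 min at RT.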
Vaccinia mCherry: inhibitors of vaccinia virus infection (mCherry reporter signal). Potency, µM (doses to about 36.5 µM), inactives show top-dose activity change, negative = inhibition, actives largely listed as inhibitors. AID 720579. 310,000 tested, 0.63% active. Vaccinia virus mCherry reporter infection, fluorescence; calls by dose curve; tested in A549 cells; note: potency is the fitted concentration of half-maximal effect; nearly all actives have a fitted effect of over 35% in size
* marks the source's active call; other numbers are inactive results; i = inactive; ? = inconclusive; · = no result given; [ ] = another dose, or the depositor's remark. Shown are actives, neighbours in structure and some others; about 5% of the full set was active somewhere. Unless noted, calls come from the whole dose curve; as a rule, active = well fitted curve in the direction sought with a large enough effect; inconclusive = small, poorly fitted or top-dose-only effect, or another doubt; inactive = no such curve, though single readings can be large; an effect the other way counts as inactive or inconclusive. % is set by controls: 0 for no effect and ±100 for the full control effect.

SMILES	VACV Venus inh	HCMV antiviral	LmPK inhibitor	Tb PYK inh	Vaccinia mCherry
Cc1ccc(N(C(=O)CNC(=O)c2ccco2)C(C(=O)NC2CCCCC2)c2cccnc2)cc1C (stereo unspecified)	1%	-27	3%	-3%	-8%
COc1ccc(C(=O)Nc2ccc3c(c2)nc2n3CCSC2)cc1	·	31	0%	0%	·
Cc1cnc(NC(=O)c2ccc(F)c(S(=O)(=O)N3CCOCC3)c2)s1	-18%	-105*	·	3%	-18%
CCOC(=O)Cc1csc(NC(=O)c2ccoc2C)n1	·	60	14µM*	-27%	·
Nc1nc(Nc2cccc3ccccc23)nc(C2CCCC2=O)n1 (stereo unspecified)	·	34	9%	·	·
FC(F)(F)c1nc(-c2cccs2)ncc1-c1nnnn1-c1ccc(Cl)cc1	·	-61*	2%	-13%	·
COc1ccccc1NS(=O)(=O)c1cc(NC(=O)CCC2CCCC2)ccc1N1CCOCC1	·	-104*	-2%	4%	·
CC(C(=O)Nc1ccc(O)cc1)c1cccc(C(=O)c2ccccc2)c1 (stereo unspecified)	-10%	-63*	0%	-8%	2%
CCOc1ccc(NS(=O)(=O)c2ccc(C(=O)NNC(=O)c3ccccc3O)cc2)cc1	?	-5	·	2%	7.1µM*
Cc1ccccc1OCCCSc1nc2ccccc2[nH]1	-20%	-70*	11%	0%	-26%
Cc1ccc(OCCN2C(=O)S/C(=C\c3ccc(C)o3)C2=O)cc1	4%	-22	-1%	?	-9%
Cc1cccc(NC(=O)c2ccoc2C)n1	-10%	11	?	-8%	·
Cc1cc2c(cc1C)NC(CC(=O)NCc1ccccc1)C(=O)N2 (stereo unspecified)	·	-109*	5%	-3%	·
OCC1OC(n2cnc3c(SCc4ccccc4)nc(NO)nc32)C(O)C1O (stereo unspecified)	-14%	-11	·	-8%	-17%
OCCCn1c(C2CCCN2c2nc(-c3ccc(Cl)cc3)cs2)nc2cc(C(F)(F)F)ccc21 (stereo unspecified)	-21%	-66*	·	-22%	?
Cc1ccc(-c2c(C#N)c(N)n3c(nc4ccccc43)c2C#N)cc1	?	-72*	3%	7%	·
Cn1c(Cl)c(/C=N/OC(=O)c2ccc(Cl)cc2)c2ccccc21	-5%	-30	-4%	-7%	·
Cc1cccc2c1-c1sc(C(=O)NCCCN3CCCC(C)C3)cc1CO2 (stereo unspecified)	·	-23	-7%	5%	·
O=C(NCCCN1CCOCC1)c1onc(CSc2ccncc2)c1C(=O)NCCCN1CCOCC1	-9%	12	·	0%	-20%
COc1cnc(-c2ccccn2)nc1Oc1cccc(C(F)(F)F)c1	·	-99*	7%	·	·
CC(C)CC(=O)Nc1nnc(S(=O)(=O)N(C)Cc2ccc(Cl)cc2)s1	-7%	0	·	0%[15.4 µM]	-10%
O=C(Nc1ccc(S(=O)(=O)N2CCOCC2)cc1)C1CC(=O)N(c2ccc(F)cc2)C1 (stereo unspecified)	-12%	-18	5%	-7%	-5%
CCOc1cc(C(=O)OC(C)C(=O)Nc2ncc(Cl)cc2Cl)ccc1OCC(=O)N1CCOCC1 (stereo unspecified)	·	-9	0%	-31%	·
CN(C)S(=O)(=O)c1cccc(NC(=S)Nc2cccc3cnccc23)c1	-16%	-72*	3%	-23%	?
CCCNC(=O)c1cc2c(c(-c3cccc(-c4ccc(F)cc4)c3)n1)[C@@H](CCO)N(S(=O)C(C)(C)C)C2 (stereo partly specified)	-5%	-96*	·	3%	23%
SMILES	VACV Venus inh	HCMV antiviral	LmPK inhibitor	Tb PYK inh	Vaccinia mCherry
O=C(O)c1ccc2nc(-c3ccccc3)sc2c1	-6%	?	?	-23%	-20%
O=C(CNS(=O)(=O)c1ccccc1)N/N=C/c1ccccc1[N+](=O)[O-]	-13%	-65*	2%	-7%	?
Brc1ccc(-c2ccccc2)cc1	-8%	8	·	-9%	i
CCOC(=O)c1ccc(NC(=O)CN2C(=O)C(C)(C)c3ccccc32)cc1	-20%	-13	·	2%	-22%
CCOc1ccc(S(=O)(=O)N(CC(=O)NCCc2ccc(OC)cc2)c2ccccc2)cc1	-6%	7	·	-9%	-4%
CC1(C)CC(NC(=S)Nc2ccc([N+](=O)[O-])cc2)CC(C)(C)N1	-8%	-6	1%	-3%	i

Assay outcomes deposited in PubChem BioAssay by National Center for Advancing Translational Sciences (NCATS).
